Laboratory results taken from PubChem BioAssay (Tox21).
Records with an inconclusive call do not appear. The source made the active and inactive calls. Unless noted, calls come from the whole dose curve; as a rule, active = well fitted curve in the direction sought with a large enough effect in the repeat runs; inconclusive = weak or mixed curves; inactive = no such curve, though single readings can be large; an effect the other way counts as inactive or inconclusive.

Assays:
[1] = qHTS assay for small molecules that induce genotoxicity in human embryonic kidney cells expressing luciferase-tagged ATAD5 (AID 651632); note: nearly all actives have a fitted effect of over 15% in size
Outline: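 Quantitative HTS in HEK293T expressing luciferase-tagged ATAD5, whose levels rise upon DNA damage. Exposure ran 16 hr at 37C and 5% CO2, with luminescence read 30 min after Amplite addition at room temperature.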

[2] = qHTS assay for small molecules that induce genotoxicity in human embryonic kidney cells expressing luciferase-tagged ATAD5 - cell viability (AID 651634; calls by dose curve; note: nearly all actives have a fitted effect of over 25% in size)
Outline: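 After 15.5 hr incubation with compound at 37C, 5% CO2, HEK293T ATAD5-luciferase cells received CellTiter-Fluor reagent; fluorescence intensity was quantified following 30 min at 37C.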

[3] = qHTS assay for small molecule disruptors of the mitochondrial membrane potential - cell viability (AID 720634; calls by dose curve;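 note: human HepG2 liver cancer cells; series mostly up to about 83 µM; nearly all actives have a fitted effect of over 20% in size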)
Outline: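 ATP-based luminescent viability readout (CellTiter-Glo, 30 min, room temperature) in HepG2 cells multiplexed with the m-MPI membrane potential dye; compound exposure lasted 1 hr at 37 C.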

[4] = qHTS assay for small molecule disruptors of the mitochondrial membrane potential (AID 720635)
Outline: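 Mitochondrial membrane potential tracked with Mito-MPS dye, red aggregates (ex 540/em 590 nm) against green monomers (ex 490/em 535 nm). Compound treatment 1 hr at 37C, dye 30 min in HepG2.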

[5] = qHTS assay to test for compound auto fluorescence at 590 nm (red) in HepG2 cells (AID 720674)
Outline: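 1 hr compound incubation on HepG2 cells, 37 C, 5% CO2; plate read ex 540 nm / em 590 nm; intensities reported as Rose Bengal sodium equivalents.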

[6] = qHTS assay to test for compound auto fluorescence at 535 nm (green) in HepG2 cells (AID 720675)
[7] = qHTS assay to test for compound auto fluorescence at 460 nm (blue) in HEK293 cells (AID 720678)
Outline: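 Auto fluorescence in the blue band was quantified as triamterene equivalency. HEK293 cells were seeded at 2,000/well, dosed after a 4-5 hr attachment, and kept overnight at 37C before the 405/460 nm reading.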

[8] = qHTS assay to test for compound auto fluorescence at 590 nm (red) in HEK293 cells (AID 720679)
Outline: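 Autofluorescence equivalency to Rose Bengal sodium, 540/590nm, in HEK293 cells exposed overnight to 23 nL compound per well.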

[9] = qHTS assay to test for compound auto fluorescence at 535 nm (green) in HEK293 cells (AID 720680)
[10] = qHTS assay to test for compound auto fluorescence at 460 nm (blue) in HEK293 cell free culture (AID 720681)
Outline: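 Blue fluorescence (Ex 405/Em 460 nm, triamterene-equivalent) was read immediately after pin transfer of compound or DMSO into medium (DMEM, 10% FBS) without cells.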

[11] = qHTS assay to test for compound auto fluorescence at 535 nm (green) in HEK293 cell free culture (AID 720682)
Outline: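 Green-label autofluorescence (485 nm excitation, 535 nm emission) measured on compound added to cell-free culture medium (DMEM, 10% FBS). Output is expressed relative to fluorescein.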

[12] = qHTS assay to test for compound auto fluorescence at 590 nm (red) in HEK293 cell free culture (AID 720683)
Outline: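 Red-channel autofluorescence of compounds in culture medium (DMEM, 10% FBS), no cells, measured at 540/590 nm. Rose Bengal sodium is the reference fluorophore for equivalence.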

[13] = qHTS assay to test for compound auto fluorescence at 590 nm (red) in HepG2 cell free culture (AID 720684)
Outline: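 No cells present: MEM + 10% FBS only. Compound pinned in, red label read (540/590 nm). Activity = fluorescence equivalent to Rose Bengal sodium.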

[14] = qHTS assay to test for compound auto fluorescence at 460 nm (blue) in HepG2 cell free culture (AID 720685)
Outline: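 Cell-free plates of MEM plus 10% FBS received 23 nL compound or DMSO vehicle; blue-channel (405/460 nm) intensity scored against triamterene as reference fluorophore.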

[15] = qHTS assay to test for compound auto fluorescence at 535 nm (green) in HepG2 cell free culture (AID 720686)
[16] = qHTS assay to test for compound auto fluorescence at 460 nm (blue) in HepG2 cells (AID 720687)
Outline: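 Blue-channel autofluorescence (Ex/Em 405/460 nm, triamterene-equivalent) was measured after 1 hr compound exposure at 37 C, 5% CO2. Cells were HepG2, plated overnight at 37 C in MEM plus 10% FBS.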

[17] = target: Glucocorticoid receptor (Homo sapiens) (UniProt P04150); assay: qHTS assay to identify small molecule agonists of the glucocorticoid receptor (GR) signaling pathway (AID 720691; active = well fitted activation curve with a large enough effect in the signal ratio in the repeat runs, not every such curve was filed as active; the % refers to the signal ratio)
Outline: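 Cells: GR-bla HeLa, endogenous GR with stably integrated GRE-beta-lactamase reporter. Treatment 18 h, 37 C, compounds delivered in DMSO. Detection via LiveBLAzer B/G FRET substrate, 2 h RT, fluorescence intensity.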

[18] = target: Glucocorticoid receptor (Homo sapiens) (UniProt P04150); assay: qHTS assay to identify small molecule antagonists of the glucocorticoid receptor (GR) signaling pathway (AID 720692; active = well fitted inhibition curve with a large enough effect in the signal ratio in the repeat runs, not every such curve was filed as active; the % refers to the signal ratio)
Outline: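 Quantitative HTS in antagonist format: HeLa cells expressing endogenous GR and a stably integrated GRE-bla reporter, stimulated with 5 nM dexamethasone (final) alongside test compounds for 18 h.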

[19] = qHTS assay to identify small molecule antagonists of the glucocorticoid receptor (GR) signaling pathway - cell viability counter screen (AID 720693); note: nearly all actives have a fitted effect of over 55% in size
[20] = qHTS assay to identify small molecule antagonists of the androgen receptor (AR) signaling pathway - cell viability counter screen (AID 743033; note: nearly all actives have a fitted effect of over 45% in size)
[21] = qHTS assay to identify small molecule antagonists of the androgen receptor (AR) signaling pathway using the MDA cell line - cell viability counter screen (AID 743041; note: nearly all actives have a fitted effect of over 45% in size)
Outline: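 Using the breast carcinoma line MDA-kb2 AR-luc, test chemicals were co-incubated with R1881 for 16 h; CellTiter-Fluor reagent, added at 15.5 h, provided a fluorescence measure of live cells.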

[22] = qHTS assay to identify small molecule antagonists of the thyroid receptor (TR) signaling pathway - cell viability counter screen (AID 743064); note: nearly all actives have a fitted effect of over 50% in size
Outline: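 GH3.TRE-Luc rat pituitary cells dosed after 4 hr plating, co-stimulated with T3 at 1 nM final, incubated 23.5 h at 37 C. Viability measured in the same wells by CellTiter-Fluor fluorescence after 30 min further at 37 C.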

[23] = tested on: thyroid hormone receptor (rat, GH3 cells); assay: qHTS assay to identify small molecule agonists of the thyroid receptor (TR) signaling pathway (AID 743066; calls by dose curve)
[24] = target: Estrogen receptor (Homo sapiens) (UniProt P03372); assay: qHTS assay to identify small molecule antagonists of the estrogen receptor alpha (ER-alpha) signaling pathway (AID 743069; active = well fitted curve in the direction sought with a large enough effect in the signal ratio in the repeat runs, not every such curve was filed as active; the % refers to the signal ratio)
Outline: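 Fluorescence intensity from a beta-lactamase FRET substrate served as the read-out. Cells: HEK293 with stably integrated ER-alpha-UAS-bla reporter. Agonist 17beta-estradiol was co-added with compounds; incubation 18 hr at 37C, substrate 2 hr at room temperature.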

[25] = target: Estrogen receptor (Homo sapiens) (UniProt P03372); assay: qHTS assay to identify small molecule agonists of the estrogen receptor alpha (ER-alpha) signaling pathway (AID 743075; calls by dose curve)
[26] = target: Estrogen receptor (Homo sapiens) (UniProt P03372); assay: qHTS assay to identify small molecule agonists of the estrogen receptor alpha (ER-alpha) signaling pathway using the BG1 cell line (AID 743079); note: nearly all actives have a fitted effect of over 20% in size
[27] = qHTS assay to identify small molecule antagonists of the estrogen receptor alpha (ER-alpha) signaling pathway using the BG1 cell line (AID 743080; calls by dose curve;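 note: BG1 cells stimulated with 17beta-estradiol alongside compound; series mostly up to about 70 µM; nearly all actives have a fitted effect of over 25% in size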)
Outline: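 Endogenous full-length ER-alpha in BG1-Luc-4E2 cells drives a stably integrated 4×ERE luciferase gene; compounds were tested against 17beta-estradiol over 21.5 h, with luminescence and multiplexed viability fluorescence recorded.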

[28] = target: Aromatase (Homo sapiens) (UniProt P11511); assay: qHTS assay to identify aromatase inhibitors (AID 743083); note: series mostly up to about 70 µM; nearly all actives have a fitted effect of over 55% in size
[29] = qHTS assay to identify aromatase inhibitors - cell viability counter screen (AID 743084);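 note: cells stimulated with testosterone during compound exposure; nearly all actives have a fitted effect of over 55% in size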
[30] = target: Aryl hydrocarbon receptor (Homo sapiens) (UniProt P35869); assay: qHTS assay to identify small molecule that activate the aryl hydrocarbon receptor (AhR) signaling pathway (AID 743085);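 note: HG2L7.5c1 human HepG2 liver cells with stably integrated DRE-driven firefly reporter; series mostly up to about 70 µM; nearly all actives have a fitted effect of over 15% in size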
Outline: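 HepG2 cells stably carrying a 20-DRE firefly luciferase reporter (HG2L7.5c1) treated with compound for 24 hr at 37C. Luciferase read by ONE-Glo luminescence, with CellTiter-Fluor viability read first.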

[31] = qHTS assay to identify small molecule that activate the aryl hydrocarbon receptor (AhR) signaling pathway - cell viability counter screen (AID 743086);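 note: HepG2 liver cells carrying the AhR DRE luciferase reporter; series mostly up to about 70 µM; nearly all actives have a fitted effect of over 45% in size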
Outline: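 Cytotoxicity counter screen: CellTiter-Fluor signal (30 min, 37 C) in 4000 HepG2 cells/well carrying the DRE-luciferase reporter, following 24 h compound exposure at 37 C.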

[32] = target: Acetylcholinesterase (Homo sapiens) (UniProt P22303); assay: Acetylcholinesterase (AChE) small molecule antagonists: fluorescence cell-based qHTS assay (AID 1347398; calls by dose curve; note: nearly all actives have a fitted effect of over 50% in size); conditions: Potency: AChE activity; outcome: AChE activity
Outline: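 Homogeneous quantitative HTS format. SH-SY5Y cells seeded at 2,000 per well settle overnight at 37 C. Compound pretreatment runs 30 min (37 C, 5% CO2); substrate/probe mix then reacts 40 min at RT before reading 490/520 nm.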

[33] = target: Acetylcholinesterase (Homo sapiens) (UniProt P22303); assay: Acetylcholinesterase (AChE) small molecule antagonists: enzyme-based qHTS assay with human liver microsomes (AID 1347399; calls by dose curve; note: nearly all actives have a fitted effect of over 60% in size); conditions: Potency: qHTS inhibition; outcome: qHTS inhibition
Outline: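 Recombinant human AChE (50 mU/mL in the enzyme mix) and human liver microsomes (0.25 mg/mL final) were preincubated with compound and NADPH (0.25 mg/mL final) for 30 min at 37 C. Acetylthiocholine/DTNB was then added; thiocholine was read colorimetrically after 10 min at room temperature.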

[34] = qHTS assay for small molecule agonists of the p53 signaling pathway (AID 651631; calls by dose curve; note: nearly all actives have a fitted effect of over 15% in size)
Outline: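 HCT-116 cells carrying a beta-lactamase reporter under p53 response elements were dosed with compound for 16 h at 37 °C. LiveBLAzer B/G FRET substrate was then added for 2 h at room temperature, and fluorescence intensity was read to detect pathway agonism.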

[35] = qHTS assay for identifying genotoxic compounds that show differential cytotoxicity against isogenic chicken DT40 cell lines with known DNA damage response pathways - Rev3 mutant cell line (AID 743014); note: nearly all actives have a fitted effect of over 55% in size
[36] = qHTS assay for identifying genotoxic compounds that show differential cytotoxicity against isogenic chicken DT40 cell lines with known DNA damage response pathways - Rad54/Ku70 mutant cell line (AID 743015); note: nearly all actives have a fitted effect of over 60% in size
[37] = target: Androgen receptor (Homo sapiens) (UniProt P10275); assay: qHTS assay to identify small molecule antagonists of the androgen receptor (AR) signaling pathway (AID 743035; active = well fitted inhibition curve with a large enough effect in the signal ratio in the repeat runs, not every such curve was filed as active; the % refers to the signal ratio)
Outline: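 Quantitative HTS of the Tox21 10K library used HEK293 AR-UAS-bla cells stimulated with R1881 alongside compound for 16 h at 37C, followed by beta-lactamase FRET detection (LiveBLAzer B/G, 2 h, RT).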

[38] = target: Androgen receptor (Homo sapiens) (UniProt P10275); assay: qHTS assay to identify small molecule agonists of the androgen receptor (AR) signaling pathway using the MDA cell line (AID 743040; note: nearly all actives have a fitted effect of over 20% in size)
Outline: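 Stable MMTV-luciferase reporter in MDA-kb2 cells; note the promoter carries GR as well as AR response elements. 16 h compound treatment, 37C, 0% CO2; ONE-Glo luminescence endpoint.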

[39] = target: Androgen receptor (Homo sapiens) (UniProt P10275); assay: qHTS assay to identify small molecule antagonists of the androgen receptor (AR) signaling pathway using the MDA cell line (AID 743042; note: nearly all actives have a fitted effect of over 55% in size)
Outline: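 Antagonist mode: compounds plus R1881 agonist added to MDA-kb2 AR-luc cells, incubated 16 h at 37C. Luciferase reporter luminescence quantified, with multiplexed CellTiter-Fluor readout for cell viability.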

[40] = qHTS assay to identify small molecule antagonists of the estrogen receptor alpha (ER-alpha) signaling pathway - cell viability counter screen (AID 743074; calls by dose curve; note: nearly all actives have a fitted effect of over 45% in size)
[41] = qHTS assay to identify small molecule antagonists of the estrogen receptor alpha (ER-alpha) signaling pathway using the BG1 cell line - cell viability counter screen (AID 743081)
[42] = target: Peroxisome proliferator-activated receptor gamma (Homo sapiens) (UniProt P37231); assay: qHTS assay to identify small molecule agonists of the peroxisome proliferator-activated receptor gamma (PPARg) signaling pathway (AID 743094; active = well fitted activation curve with a large enough effect in the signal ratio in the repeat runs, not every such curve was filed as active; the % refers to the signal ratio)
Outline: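 Reporter activation was scored by fluorescence of cleaved LiveBLAzer B/G substrate (1 h, room temperature) in PPARg-bla HEK293H cells previously treated 17 h at 37C with DMSO-dissolved compounds.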

Measured: Potency

Sequence of Estrogen receptor (Homo sapiens) (P03372 whole entry, looked up): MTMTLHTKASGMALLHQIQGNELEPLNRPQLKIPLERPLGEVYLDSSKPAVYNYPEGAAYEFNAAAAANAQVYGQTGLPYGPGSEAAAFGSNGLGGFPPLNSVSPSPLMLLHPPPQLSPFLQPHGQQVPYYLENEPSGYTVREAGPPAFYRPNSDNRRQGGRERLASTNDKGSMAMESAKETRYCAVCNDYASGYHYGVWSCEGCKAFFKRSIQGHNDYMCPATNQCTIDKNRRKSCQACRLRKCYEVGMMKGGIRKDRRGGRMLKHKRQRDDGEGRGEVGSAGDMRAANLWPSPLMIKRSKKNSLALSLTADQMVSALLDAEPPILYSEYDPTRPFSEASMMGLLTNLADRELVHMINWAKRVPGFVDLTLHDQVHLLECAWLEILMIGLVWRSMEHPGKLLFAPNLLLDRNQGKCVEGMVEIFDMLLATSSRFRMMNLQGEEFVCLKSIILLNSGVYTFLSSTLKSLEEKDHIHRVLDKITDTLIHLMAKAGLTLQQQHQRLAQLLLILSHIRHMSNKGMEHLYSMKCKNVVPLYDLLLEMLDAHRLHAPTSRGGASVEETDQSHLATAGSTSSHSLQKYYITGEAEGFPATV
Sequence of Androgen receptor (Homo sapiens) (P10275 whole entry, looked up): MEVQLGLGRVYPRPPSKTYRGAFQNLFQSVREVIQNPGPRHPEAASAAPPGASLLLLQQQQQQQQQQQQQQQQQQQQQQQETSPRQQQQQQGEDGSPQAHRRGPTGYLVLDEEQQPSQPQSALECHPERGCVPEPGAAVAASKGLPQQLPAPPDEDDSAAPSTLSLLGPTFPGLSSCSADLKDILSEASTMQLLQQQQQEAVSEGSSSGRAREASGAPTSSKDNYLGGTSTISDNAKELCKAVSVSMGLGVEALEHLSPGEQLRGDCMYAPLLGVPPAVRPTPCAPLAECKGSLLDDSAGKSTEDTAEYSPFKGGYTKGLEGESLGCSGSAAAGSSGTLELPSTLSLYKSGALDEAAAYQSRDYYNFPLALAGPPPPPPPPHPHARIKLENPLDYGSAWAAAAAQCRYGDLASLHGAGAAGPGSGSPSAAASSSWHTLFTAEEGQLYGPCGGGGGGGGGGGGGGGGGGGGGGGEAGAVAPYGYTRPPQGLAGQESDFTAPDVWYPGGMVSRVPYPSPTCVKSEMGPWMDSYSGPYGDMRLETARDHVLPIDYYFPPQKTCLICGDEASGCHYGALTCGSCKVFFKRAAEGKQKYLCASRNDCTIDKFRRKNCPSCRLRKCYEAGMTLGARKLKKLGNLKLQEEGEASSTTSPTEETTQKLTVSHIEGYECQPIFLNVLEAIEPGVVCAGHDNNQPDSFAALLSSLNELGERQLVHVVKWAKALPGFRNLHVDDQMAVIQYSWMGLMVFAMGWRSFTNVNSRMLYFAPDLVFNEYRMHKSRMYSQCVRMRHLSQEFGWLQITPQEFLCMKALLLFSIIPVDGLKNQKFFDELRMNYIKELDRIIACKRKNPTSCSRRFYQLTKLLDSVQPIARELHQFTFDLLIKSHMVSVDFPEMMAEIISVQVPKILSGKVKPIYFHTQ
Sequence of Glucocorticoid receptor (Homo sapiens) (P04150 whole entry, looked up): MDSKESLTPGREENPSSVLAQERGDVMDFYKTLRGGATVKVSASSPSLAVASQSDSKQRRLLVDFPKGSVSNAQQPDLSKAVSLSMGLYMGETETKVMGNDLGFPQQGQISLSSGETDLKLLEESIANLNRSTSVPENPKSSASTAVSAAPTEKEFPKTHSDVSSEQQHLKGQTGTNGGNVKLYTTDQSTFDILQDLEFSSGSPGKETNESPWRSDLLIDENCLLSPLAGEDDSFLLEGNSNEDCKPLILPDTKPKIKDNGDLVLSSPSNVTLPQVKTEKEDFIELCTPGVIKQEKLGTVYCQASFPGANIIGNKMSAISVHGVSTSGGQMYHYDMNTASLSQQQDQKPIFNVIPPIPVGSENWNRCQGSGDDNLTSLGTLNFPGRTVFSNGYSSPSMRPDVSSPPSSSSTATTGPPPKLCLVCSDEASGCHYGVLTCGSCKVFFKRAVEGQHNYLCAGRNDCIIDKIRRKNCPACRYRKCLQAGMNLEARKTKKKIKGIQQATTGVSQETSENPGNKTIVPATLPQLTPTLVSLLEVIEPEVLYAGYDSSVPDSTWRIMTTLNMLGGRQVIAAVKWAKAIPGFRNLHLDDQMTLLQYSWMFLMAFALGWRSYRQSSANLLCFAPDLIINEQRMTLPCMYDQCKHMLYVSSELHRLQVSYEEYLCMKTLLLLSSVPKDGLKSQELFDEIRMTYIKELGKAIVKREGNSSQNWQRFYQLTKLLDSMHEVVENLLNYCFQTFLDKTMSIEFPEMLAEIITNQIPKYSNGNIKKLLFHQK
Sequence of Acetylcholinesterase (Homo sapiens) (P22303 whole entry, looked up): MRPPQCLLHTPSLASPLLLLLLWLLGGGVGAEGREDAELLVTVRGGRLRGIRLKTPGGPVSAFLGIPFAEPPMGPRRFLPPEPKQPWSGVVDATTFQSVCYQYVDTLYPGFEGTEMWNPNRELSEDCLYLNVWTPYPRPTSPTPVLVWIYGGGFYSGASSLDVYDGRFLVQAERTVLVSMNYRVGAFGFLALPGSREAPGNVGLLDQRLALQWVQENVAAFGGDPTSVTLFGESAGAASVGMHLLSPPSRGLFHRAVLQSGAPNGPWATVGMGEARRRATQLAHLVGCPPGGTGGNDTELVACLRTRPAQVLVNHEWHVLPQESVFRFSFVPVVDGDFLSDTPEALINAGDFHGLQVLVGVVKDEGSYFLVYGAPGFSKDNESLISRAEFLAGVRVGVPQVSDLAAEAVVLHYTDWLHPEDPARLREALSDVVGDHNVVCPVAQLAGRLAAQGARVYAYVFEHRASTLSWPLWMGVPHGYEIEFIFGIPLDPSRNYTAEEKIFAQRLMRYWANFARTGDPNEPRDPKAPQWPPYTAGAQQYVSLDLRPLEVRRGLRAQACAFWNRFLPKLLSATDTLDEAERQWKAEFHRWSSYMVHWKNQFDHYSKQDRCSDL
Sequence of Aromatase (Homo sapiens) (P11511 whole entry, looked up): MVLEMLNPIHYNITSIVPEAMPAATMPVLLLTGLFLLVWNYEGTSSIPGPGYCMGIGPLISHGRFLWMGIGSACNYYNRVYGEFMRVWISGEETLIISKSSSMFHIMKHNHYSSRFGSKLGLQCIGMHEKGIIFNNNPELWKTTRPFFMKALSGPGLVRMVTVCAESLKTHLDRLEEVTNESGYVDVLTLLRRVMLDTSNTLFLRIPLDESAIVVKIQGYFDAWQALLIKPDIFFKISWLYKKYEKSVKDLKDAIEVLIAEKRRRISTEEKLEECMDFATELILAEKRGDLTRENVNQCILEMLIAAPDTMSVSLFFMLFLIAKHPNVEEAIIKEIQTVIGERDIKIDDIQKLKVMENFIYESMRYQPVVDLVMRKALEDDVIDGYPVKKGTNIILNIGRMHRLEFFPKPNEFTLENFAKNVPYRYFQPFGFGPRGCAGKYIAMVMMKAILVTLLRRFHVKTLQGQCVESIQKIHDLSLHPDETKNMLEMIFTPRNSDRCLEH
Sequence of Aryl hydrocarbon receptor (Homo sapiens) (P35869 whole entry, looked up): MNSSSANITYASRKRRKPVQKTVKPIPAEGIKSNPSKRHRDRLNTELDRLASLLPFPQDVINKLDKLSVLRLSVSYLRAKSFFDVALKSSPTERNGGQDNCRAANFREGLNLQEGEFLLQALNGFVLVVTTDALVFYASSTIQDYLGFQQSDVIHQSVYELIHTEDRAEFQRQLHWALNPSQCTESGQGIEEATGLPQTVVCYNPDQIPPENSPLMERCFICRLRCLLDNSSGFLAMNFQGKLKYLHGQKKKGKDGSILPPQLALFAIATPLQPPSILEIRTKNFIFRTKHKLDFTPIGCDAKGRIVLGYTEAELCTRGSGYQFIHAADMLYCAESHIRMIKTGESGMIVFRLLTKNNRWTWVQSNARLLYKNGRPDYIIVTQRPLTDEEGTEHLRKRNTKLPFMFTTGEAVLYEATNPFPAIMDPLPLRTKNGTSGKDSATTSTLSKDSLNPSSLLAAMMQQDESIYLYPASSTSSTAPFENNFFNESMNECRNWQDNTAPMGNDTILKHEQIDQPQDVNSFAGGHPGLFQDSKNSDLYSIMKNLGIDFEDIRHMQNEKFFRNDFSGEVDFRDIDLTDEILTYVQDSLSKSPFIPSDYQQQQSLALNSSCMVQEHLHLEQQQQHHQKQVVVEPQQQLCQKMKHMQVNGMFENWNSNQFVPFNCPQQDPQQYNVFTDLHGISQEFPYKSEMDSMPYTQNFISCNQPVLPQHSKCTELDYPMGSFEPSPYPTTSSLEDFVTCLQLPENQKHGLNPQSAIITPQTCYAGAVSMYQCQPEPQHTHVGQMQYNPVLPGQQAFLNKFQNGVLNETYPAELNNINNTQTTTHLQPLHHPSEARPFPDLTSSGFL
Sequence of Peroxisome proliferator-activated receptor gamma (Homo sapiens) (P37231 whole entry, looked up): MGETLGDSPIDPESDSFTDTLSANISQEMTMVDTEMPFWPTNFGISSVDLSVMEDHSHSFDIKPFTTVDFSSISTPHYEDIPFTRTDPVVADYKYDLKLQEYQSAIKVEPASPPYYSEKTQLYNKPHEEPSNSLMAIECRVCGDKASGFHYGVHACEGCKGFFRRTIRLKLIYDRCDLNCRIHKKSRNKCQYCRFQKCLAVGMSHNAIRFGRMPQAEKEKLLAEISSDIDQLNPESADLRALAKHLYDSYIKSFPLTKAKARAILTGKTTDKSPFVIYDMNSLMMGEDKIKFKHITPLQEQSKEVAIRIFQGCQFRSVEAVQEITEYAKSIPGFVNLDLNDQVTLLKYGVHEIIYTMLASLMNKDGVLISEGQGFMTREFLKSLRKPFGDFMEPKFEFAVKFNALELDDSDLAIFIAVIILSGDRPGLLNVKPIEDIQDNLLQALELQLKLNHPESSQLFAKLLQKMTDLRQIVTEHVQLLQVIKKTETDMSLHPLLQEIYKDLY

Cc1ccc2c(c1)[C@]13CCCC[C@@H]1[C@H](C2)N(C)CC3
inactive: [1] | [2] | [3] | [4] | [5] | [6] | [7] | [8] | [9] | [10] | [11] | [12] | [13] | [14] | [15] | [16] | [17] | [18] | [19] | [20] | [21] | [22] | [23] | [24] | [25] | [26] | [27] | [28] | [29] | [30] | [31]

N#CC1(N)CCCCC1
inactive: [32] | [33]

CNC(C)[C@@H]1CC[C@@H](N)[C@@H](O[C@H]2[C@H](O)[C@@H](O[C@H]3OC[C@](C)(O)[C@H](NC)[C@H]3O)[C@H](N)C[C@@H]2N)O1 (stereo partly drawn)
inactive: [34] | [1] | [2] | [3] | [4] | [17] | [18] | [19] | [35] | [36] | [20] | [37] | [38] | [21] | [39] | [24] | [40] | [25] | [26] | [27] | [41] | [28] | [29] | [30] | [31] | [42]

O=c1[nH][nH]c(=O)c2cc([N+](=O)[O-])ccc12
inactive: [32] | [33]

Nc1cc(Cl)c(O)c(Cl)c1
inactive: [32] | [33]
